Screening data: PubChem, National Center for Advancing Translational Sciences (NCATS)
The list is not random: actives were taken first. Their share in the collection is about 19%.
TDP1 cell CPT – DT40-hTDP1 cell growth loss with CPT; hit rate 12% among 420,000; Potency, µM (series often up to 46.2 µM), without a hit: top-dose activity change, negative = growth inhibition, actives largely listed as inhibitors; chicken DT40 Tdp1-/-;hTDP1 cells + 20 nM CPT, ATP luminescence, 48 h; also: potency is read from the fitted curve at half-maximal effect; nearly all actives have a fitted effect of over 55% in size
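Cell growth measured by CellTiter-Glo luminescence after a minimum 48 h, 37 C compound exposure with 20 nM CPT in Tdp1-knockout DT40 cells stably expressing hTDP1, seeded 400/well; qHTS titration format.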
TDP1 cell noCPT – qHTS for Inhibitors of human tyrosyl-DNA phosphodiesterase 1 (TDP1): qHTS in cells in absence of CPT; DT40 Tdp1-/- hTDP1 cells, no CPT, ATP luminescence, 48 h; Potency, µM (titrated, usually from 46.2 µM), for the others: at the top dose activity change, negative = growth inhibition, usual class: inhibitors; hit rate 15% among 420,000; also: potency is read from the fitted curve at half-maximal effect; nearly all actives have a fitted effect of over 55% in size
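Chicken DT40 Tdp1-/- cells stably complemented with human TDP1 were seeded at 400 cells/well with DMSO in place of 20 nM camptothecin. After compound pinning, cells grew at least 48 hr at 37 °C; viability read by CellTiter-Glo luminescence.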
HT1080 IDH1KD tx – kills HT-1080 cells with IDH1 knockdown; hit rate 2% among 360,000; Potency, µM (highest dose often 46.1 µM), for inactives: top-dose activity, negative = toxicity, most hits filed as cytotoxic; AID 686971; HT-1080 IDH1 knockdown viability, ATP luminescence, 48 h;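 also: potency is read from the fitted curve at half-maximal effect; 0% = DMSO wells and -100% = cell-free medium wells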
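IDH1KD HT-1080 cells, 750/well, RPMI + 5% FBS; compound pinned after 2 h settling; 48 h, 37 °C; CellTiter-Glo luminescence; % activity normalised to DMSO and no-cell wells; curves fitted, classed by r2 and efficacy.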
HT1080NT lethal – kills 2HG-producing HT-1080-NT fibrosarcoma cells | HT-1080-NT fibrosarcoma viability, CellTiter-Glo ATP luminescence, 48 h | Potency, µM (highest dose often 46.1 µM), without a hit: top-dose activity, negative = less viability, actives largely listed as cytotoxic | hit rate 1.6% among 360,000;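 also: NT is the 2HG producing partner of a matched IDH1 knockdown line; potency is read from the fitted curve at half-maximal effect; 0% = DMSO-treated cells and -100% = media-only wells without cells; nearly all actives have a fitted effect of over 55% in size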
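Luminescent CellTiter-Glo readout after 48 hours of compound exposure at 37 degrees C defined viability of HT-1080-NT cells. Activity was normalized to DMSO wells and cell-free media wells; concentration-response curves were fitted and assigned curve classes.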
IL-1B inflam inh – inhibitors of inflammasome signaling (IL-1 beta secretion). THP-1 LPS/ATP IL-1B secretion, AlphaLISA, 16 h; hits give low values. activity change, % at 57.5 µM. hit rate 4.7% among 360,000; in the data active = activity change below about -50%; inconclusive = mostly about -30% to -49%
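THP-1 cells pretreated 1 hr with compounds (up to 57.5 uM final), then stimulated with LPS (250 ng/mL final) plus ATP (1.25 mM final); secreted IL-1B measured by AlphaLISA after 16 hr, decreased signal indicating inhibition.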
An asterisk follows results filed as active; i = inactive; ? = inconclusive; · = no result shown; [ ] = remark or other dose. Unless noted, calls follow the shape of the dose curve; as a rule, active = well fitted curve in the direction sought with a large enough effect; inconclusive = small, poorly fitted or top-dose-only effect, or another doubt; inactive = no such curve, though single readings can be large; an effect the other way counts as inactive or inconclusive. Unless noted, % is scaled to controls: 0 for no effect and ±100 for the full control effect.

SMILES	TDP1 cell CPT	TDP1 cell noCPT	HT1080 IDH1KD tx	HT1080NT lethal	IL-1B inflam inh
O=C(COc1ccc2c3c(c(=O)oc2c1)CCC3)Nc1ccc(CCO)cc1	-23.3%	7.8%	21.4%	8.4%	-53.0*
Cc1ccc(S(=O)(=O)N(C)c2ccccc2C(=O)N2CCOCC2)cc1	0.3%	-11.9%	-0.4%	-1.7%	0.7
Cc1ccc(NC(=O)c2ccccc2NS(=O)(=O)c2ccc(Cl)s2)cc1	23.1µM*	14.6µM*	?	20.6µM*	-3.7
COC(=O)[C@@H]1CCCN1Cc1ccc2c(c1)CN(Cc1ccc3c(c1)CCCN3C)CCO2	11.4%	-2.0%	·	·	·
C=CCNC(=S)N(C1CCCCC1)C1CCCCC1	?	23.1µM*	-1.9%	16.1%	0.0
CC(C)c1csc(CN2CCCC(CNC(=O)c3cccc4ccccc34)C2)n1 (configuration not stated)	16.4µM*	?	-5.1%	-4.3%	31.0
CCN1CCN(Cc2ccc(NC(=O)c3cc(NC(=O)N4CCNC4=O)cc(OC)c3)cc2C(F)(F)F)CC1	16.4µM*	20.6µM*	-23.4%	-11.2%	50.1
COc1ccccc1N(Cc1ccccc1)S(=O)(=O)c1cccc(C(=O)NCC2CCCO2)c1 (configuration not stated)	?	?	-2.6%	-7.0%	-3.5
COc1cccc(N=c2oc3ccc(OC)cc3cc2-c2nc3ccccc3[nH]2)c1	?	?	?	-21.4%	59.9
CCN(CC)S(=O)(=O)c1ccc2c(c1)N(CC(=O)NCCc1ccc(OC)c(OC)c1)C(=O)CO2	-26.6%	-27.2%	·	·	·
Cc1ccccc1-n1c(SCc2cccc(F)c2)nc2[nH]ncc2c1=O	?	?	?	?	-74.1*
CNc1ccc(/C=C2\COc3ccccc3C2=O)cc1[N+](=O)[O-]	?	11.6µM*	15.2%	10.4%	2.0
Cc1ccc(S(=O)(=O)C[C@@H]2OC3CCCCC3N2S(=O)(=O)c2ccc(C)cc2)cc1 (some centres not stated)	?	?	6.8%	13.3%	-6.6
O=C(c1ccc(COc2c(F)c(F)cc(F)c2F)o1)N1CCN(c2ccc(Cl)cc2)CC1	13µM*	16.4µM*	?	8.0%	-5.2
O=S(=O)(SC1=NCCN1)c1ccccc1	-6.3%	-20.5%	23.5%	11.3%	13.4
CCOC(=O)c1sc(Nc2nc(C)cc(OC)n2)nc1C	?	13µM*	6.1%	15.6%	72.4
COc1cccc(C2=NOC(C(=O)NCc3ccccc3)C2)c1 (configuration not stated)	5.17µM*	4.61µM*	?	?	0.0
Cc1ccc(OCC(=O)NC2CCS(=O)(=O)C2)c([N+](=O)[O-])n1 (configuration not stated)	2.1%	?	11.7%	12.9%	-10.1
COC(=O)c1cc(NC(=O)c2sc3ncn(Cc4cccc(F)c4)c(=O)c3c2C)cc(C(=O)OC)c1	-27.0%	?	·	·	·
Cc1c(C(=O)OCC(=O)NC(C)c2ccccc2)oc2ccccc12 (configuration not stated)	-5.8%	5.2%	-12.8%	-2.3%	0.0
COc1cccc(-c2oc3c(c2C(=O)OCCN(C)C)C(O)CCC3)c1 (configuration not stated)	-1.7%	1.3%	12.3%	-16.9%	15.7
CC(C)Nc1ncnc2c1ncn2[C@H]1CN(Cc2cccs2)C[C@@H](CO)O1	-4.9%	-22.6%	19.4%	?	-14.3
Cc1cc(C(O)c2ncc(-c3ccccc3)[nH]2)ccc1F (configuration not stated)	16.4µM*	?	-5.3%	-6.3%	23.4
O=C(O)c1ccc(CNC(=O)C2CCCN2C(=O)OCc2ccccc2)cc1 (configuration not stated)	4.7%	4.6%	13.6%	?	-5.0
O=C(NC1CCCC1)c1ccc(CSc2nc3ccncc3n2Cc2cccc(F)c2)cc1	?	16.4µM*	·	·	·
O=C(c1ccc(Br)o1)N1N=C(c2ccc(Cl)cc2)CC1c1ccco1 (configuration not stated)	-18.1%	?	-19.6%	-9.0%	i
O=C(Nc1sc2c(c1C(=O)O)CCCC2)c1cccc(Cl)c1	-24.7%	-4.2%	-5.1%	-5.2%	-24.3
COCC(=O)Nc1nc(-c2ccccc2)c(C)s1	3.2%	-5.4%	0.0%	3.7%	18.7
